Assay [1] can be described thus: Wnt pathway potentiators raising nuclear beta-catenin – imaging, WNT3A-conditioned medium, mouse C2C12, NPC library, primary screen (AID 1117326; in the data active means nuclear beta-catenin stimulation mostly above about 4.2%, no sharp cut-off; inactive means mostly below about 10%). The note with it: stronger effect = higher value.
Assay [2] is described as follows: stimulators of insulin release from INS-1E, primary screen, cell-based, 5 mM glucose, NPC library (AID 1117329;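 active means compound raises insulin release from rat beta cells at 5 mM glucose, no numeric limit stated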). The conditions noted are these: rat INS-1E insulin secretion, at 10 µM, stronger effect = higher value.
The nature of assay [3]: growth inhibition of GSK3B-pretreated HCT116 cells – cell-based, CellTiter-Glo, 0.2 to 20 µM (AID 1117336;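 active means compounds lowering colon cancer cell viability after pretreatment blocking the GSK3B kinase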). The note with it: HCT116 viability after GSK3B inhibitor, at 20 µM, stronger effect = higher value. Background: In ATP-based viability assays light output follows the ATP content of the culture.
The nature of assay [4]: inhibition of endothelial tube formation, primary screen, imaging, VEGF stimulated, CD31 staining, tube area, NPC library (AID 1117340;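 active means compound that reduces growth-factor-driven endothelial tube area in a mixed cell culture, no cutoff stated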). The note with it: VEGF-stimulated ADSC/ECFC co-culture, at 10 µM, stronger effect = higher value.
The nature of assay [5]: GLP1 release stimulators, primary, NCI-H716, NPC library (AID 1117341;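 active means compound raises GLP1 secretion from the human gut endocrine cells, with no numeric limit stated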). The conditions noted are these: NCI-H716 cells, at 10 µM, stronger effect = higher value.
Assay [6] in a line: HCT116 colon cancer cell growth inhibition, primary screen, CellTiter-Glo luminescence, NPC library (AID 1117342;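 active means compounds that lower survival of HCT116 colon cancer cells in the luminescence readout, no numeric limit stated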). The conditions noted are these: at 20 µM (top of the series).
A short description of assay [7]: reduced SW480 viability measured with CellTiter-Glo, NPC library, primary (AID 1117343;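 active means compounds that lower viability of the colon cancer cells in the luminescence readout, with no numeric limit stated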). The conditions noted are these: CellTiter-Glo luminescence; at 20 µM (top of the series) unless noted.
The nature of assay [8]: NPC library primary testing for decreased DLD-1 cell viability via CellTiter-Glo (AID 1117346;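 active means compounds that lower survival of DLD-1 colon cancer cells in the luminescence readout, no cutoff given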). The note with it: DLD-1 viability, CellTiter-Glo luminescence; at 20 µM (top of the series).
Assay [9] can be described thus: viability loss with induced miR-34 in A549 – imaging, A549 dox-inducible miR-34, nuclei and caspase counts, primary screen (AID 1347080). The note with it: A549 miR-34 inducible, Hoechst nuclei count, 48 h.
The nature of assay [10]: blockers of cellular phospholipid synthesis – cell-based, LOPAC library, screen 4, primary screen (AID 1347384; call rule not given here). The conditions noted are these: animal cells, phospholipid biosynthesis inhibition screen; at 10 µM.
A short description of assay [11]: galactose survival enhancers in mitochondrial complex I cybrids – cell-based, galactose medium, ATP luminescence, primary screen (AID 1645843;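 active means z-score of at least 1.8 in each of two replicates, scored against plate mean and spread of sample wells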;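 further: positive z means more ATP and so rescue of galactose-driven cybrid death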). The note with it: complex I mutant cybrid cells, 72 h, stronger effect = higher value.
The nature of assay [12]: P. berghei load reduction in hepatocytes – cell-based, HepG2, luciferase luminescence, HepG2 viability, primary screen (AID 624349; in the data active means parasite load remaining mostly below about 12%, no sharp cut-off; inactive means mostly above about 10%;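 further: 100% = mean of DMSO negative control wells on the same plate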). The note with it: P. berghei liver stage in HepG2, luciferase luminescence, concentration not given here; parasite load remaining: stronger effect = lower value; viability: measured here: HepG2 viability without parasites.
Assay [13] can be described thus: MELAS cybrid and Rieske KO viability enhancers – cell-based, MELAS cybrids, Rieske KO mouse fibroblasts, CellTiter-Glo, primary screen (AID 1508586;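 active means mean z-score across replicates of 1.96 or higher in either the MELAS or the Rieske mutant cell line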;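 further: z relative to plate mean and SD of compound and empty wells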). The conditions noted are these: low glucose.
Where [14] appears, read: stronger effect = lower value, cell number ratio, induced over uninduced.
The mark [15] stands for this setting: measured here: relative caspase fold change +Dox/-Dox.
[16] abbreviates: measured here: total cells with miR-34 induction, stronger effect = lower value.
[17] abbreviates: measured here: total cells without miR-34 induction.

Molecules are shown by their SMILES. Several values for one entry are separate records, joined by “and”; a condition that tells them apart may be missing. Equal values may be shown once. Activity calls are given as the source filed them.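 How the source made its calls, unless noted: active means compounds whose cell count with miR-34 switched on is under 0.7 times the count with it off; inactive means the rest.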

Broadly, the viability is a read-out of living cells in per cent, often relative to untreated cells.

As to `NC1[C@H]2CN(c3nc4c(cc3F)c(=O)c(C(=O)O)cn4-c3ccc(F)cc3F)C[C@@H]12` (stereo partly drawn), the nuclear beta-catenin stimulation in assay [1] (at 10 µM) is -0.6% (inactive); in assay [1] (stimulation, at 2 µM) it was 0.5%. Moreover, in assay [2], the insulin secretion stimulation is 17.5% (inactive). Also, the viability decrease in [3] is 64.3% (active). Also, the tube area decrease in assay [4] is 26.1% (inactive). The GLP1 secretion stimulation in [5] was -0.1% (inactive). Besides, the inhibition of viability in assay [6] was 58.4% (active). In addition, the viability decrease (inhibition) in assay [7] was 82.9% (active); in assay [8] it was 58.6% (active). In addition, the fold change in assay [9] (setting [14]) was 1.35 (inactive); in assay [9] (setting [15]) it was 1.08. Moreover, the results for the cell count in [9] (setting [16]) and in [9] (setting [17]) were 3150 and 2330, respectively. Further, the outcome in assay [10] was inactive. Also, the z-score in assay [11] was 2.21 (active).

As for `CCC(=O)c1ccc2c(c1)N(CCCN(C)C)c1ccccc1S2`, the nuclear beta-catenin stimulation in assay [1] (at 10 µM) is 0.3% (inactive); in [1] (stimulation, at 2 µM) it was -0.2%. Moreover, the insulin secretion stimulation in assay [2] was 33.8% (active). Moreover, the viability decrease in assay [3] was 24.5% (inactive). In [4], the tube area decrease is 48.9% (active). Besides, the GLP1 secretion stimulation in assay [5] is -2.4% (inactive). Also, the inhibition of viability in [6] was 46.9% (inactive). Moreover, the viability decrease (inhibition) was 65.1% (active) in [7] and 20.4% (inactive) in assay [8]. The results for the fold change in assay [9] (setting [14]) and in assay [9] (setting [15]) were 0.872 (inactive) and 0.831, respectively. Also, the figures for the cell count in assay [9] (setting [16]) and in assay [9] (setting [17]) were 1900 and 2180, respectively. Moreover, the compound was called inactive in [10]. Also, the z-score in assay [11] was -1.19 (inactive).

With `CSc1ccc(C(=O)c2[nH]c(=O)[nH]c2C)cc1`, the nuclear beta-catenin stimulation in assay [1] (at 10 µM) was 0.3% (inactive); in assay [1] (stimulation, at 2 µM), 0.1%. Moreover, the insulin secretion stimulation in assay [2] was 1.4% (inactive). Moreover, the viability decrease in assay [3] is -6.3% (inactive). Also, the tube area decrease in [4] is -15.1% (inactive). The GLP1 secretion stimulation in [5] is 0.1% (inactive). Besides, the inhibition of viability in assay [6] is -7% (inactive). For the same compound, the viability decrease (inhibition) was 29% (inactive) in [7] and 9.15% (inactive) in [8]. In addition, the fold change in assay [9] (setting [14]) was 0.968 (inactive); in [9] (setting [15]), 1.32. The cell count in [9] (setting [16]) was 8650; in assay [9] (setting [17]), 8940. The result in [10] was inactive. In addition, in assay [11], the z-score is 0.31 (inactive).

Regarding `NC(N)=NCCC[C@H](N)C(=O)O`, the nuclear beta-catenin stimulation in assay [1] (at 10 µM) was -0.2% (inactive); in assay [1] (stimulation, at 2 µM), 2.5%. The insulin secretion stimulation in assay [2] was 0.9% (active). The viability decrease in assay [3] is 2.3% (inactive). Also, the tube area decrease in assay [4] is -23.7% (inactive). For the same compound, the GLP1 secretion stimulation in [5] was 2.9% (inactive). Further, the inhibition of viability in assay [6] is -16.4% (inactive). The viability decrease (inhibition) in assay [7] was 8.2% (inactive); in assay [8], 0% (inactive). Also, the fold change in assay [9] (setting [14]) is 0.976 (inactive); in assay [9] (setting [15]), 1.65. The figures for the cell count in assay [9] (setting [16]) and in assay [9] (setting [17]) were 10400 and 10700, respectively. Further, in [10], the result was inactive. Moreover, the z-score in [11] is 0.285 (inactive).

`CC(=O)Oc1cc(C(F)(F)F)ccc1C(=O)O`: the parasite load remaining in assay [12] is 140% (inactive) and 78.8% (inactive). Also, the viability in [12] is 117% and 74.8%. The nuclear beta-catenin stimulation in assay [1] (at 10 µM) is -0.6% (inactive); in [1] (stimulation, at 2 µM), -0.8%. Moreover, in assay [2], the insulin secretion stimulation is 2.8% (inactive). Moreover, the viability decrease in assay [3] is -12.2% (inactive). Besides, in assay [4], the tube area decrease is -1.7% (inactive). For the same compound, the GLP1 secretion stimulation in assay [5] was -6.4% (inactive). Also, in assay [6], the inhibition of viability is 16.4% (inactive). Also, the values for the viability decrease (inhibition) in assay [7] and in assay [8] were 8.4% (inactive) and 5.4% (inactive), respectively. Besides, the fold change in assay [9] (setting [14]) is 0.83 (inactive) and 0.986 (inactive); in assay [9] (setting [15]), 1.45 and 0.716. Also, the cell count in [9] (setting [16]) was 8780 and 8310; in assay [9] (setting [17]), 10600 and 8430. Further, the result in [10] was inactive. Also, the z-score was -0.0694 (inactive) and 0.0403 (inactive) in [13] (MELAS cybrid survival, CellTiter-Glo 48 h, stronger effect = higher value); -0.153 and -0.0623 in assay [13] (Rieske KO mouse fibroblast survival, CellTiter-Glo 72 h).

The values above are taken from PubChem BioAssay.
